Screens from PubChem.
Hits are enriched below; roughly 0.93% of the tested compounds scored in any of these assays.
MEP2-GFP yeast: yeast TOR pathway MEP2-GFP modulation; S. cerevisiae MEP2-GFP strain, flow cytometry GFP, 3 h; 100% = DMSO control level; GFP response vs DMSO, % at 10 µM; AID 2016; 330,000 compounds, 0.51% hits;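 active = GFP response versus DMSO above a set limit, roughly screen mean plus 3 SD, cut at about 180% in these data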;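 also: median GFP fluorescence of the barcode-gated MEP2-GFP cells per well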
RPL19A TOR yeast: alters RPL19A-GFP fluorescence in TOR pathway yeast screen | AID 2025 | percent response vs DMSO, % at 10 µM | 330,000 compounds, 0.3% hits | S. cerevisiae RPL19A-GFP strain, flow cytometry, 3 h; hits give low values;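 active = percent response vs DMSO below 50%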;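 also: median channel GFP fluorescence of the barcoded RPL19A-GFP strain; ratio of sample median GFP to plate DMSO average so 100% = DMSO; lower means less RPL19A-GFP as with rapamycin TOR inhibition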
AGP1-GFP MLPCN: alters AGP1-GFP fluorescence in TOR pathway yeast screen; 320,000 compounds, 0.02% hits; AID 2066; S. cerevisiae AGP1-GFP multiplex flow cytometry, 3 h; GFP as percent of DMSO wells; GFP response vs DMSO, % at 10 µM;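 active = GFP response relative to DMSO above a set limit, near screen average plus 3 SD, cut at about 150% in these data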;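 also: median GFP channel fluorescence of the gated AGP1 strain per well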
CIT2-GFP yeast: yeast TOR pathway CIT2-GFP modulation | S. cerevisiae CIT2-GFP strain, flow cytometry, 3 h; 100 means same as DMSO wells | GFP response vs DMSO, % at 10 µM | 320,000 compounds, 0.065% hits;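 active = GFP response relative to DMSO above a set limit, near the screen mean plus 3 SD, cut at about 150% in these data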;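 also: ratio of well median GFP fluorescence to mean of DMSO wells on the plate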
LAP4-GFP MLPCN: yeast TOR pathway LAP4-GFP modulation; GFP response vs DMSO, % at 10 µM; S. cerevisiae LAP4-GFP multiplex, flow cytometry GFP, 3 h; median GFP as percent of DMSO wells; 320,000 compounds, 0.34% hits;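 active = GFP response vs DMSO above a set limit, about the screen mean plus 3 SD, cut at about 150% in these data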
LAP4-GFP pick2: yeast LAP4-GFP modulation, second cherry pick; S. cerevisiae LAP4-GFP strain, flow cytometry GFP, 3 h; shares compounds with LAP4-GFP MLPCN; 590 compounds, 20% hits; AID 2621; GFP response vs DMSO, % at 10 µM;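 active = GFP signal as percent of the solvent control above about 150%, meaning raised reporter expression, limit read from the data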;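 also: ratio of well median GFP fluorescence to plate DMSO mean so 100% = DMSO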
MEP2 cherry2: yeast MEP2-GFP modulation, second cherry pick; shares compounds with LAP4-GFP MLPCN; S. cerevisiae MEP2-GFP strain, flow cytometry GFP, 3 h; GFP response vs DMSO, % at 10 µM; 590 compounds, 10% hits;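 active = GFP signal above 150% of the solvent control wells, that is a rise of more than half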;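 also: median channel GFP fluorescence of all gated yeast cells per well; ratio of median GFP to plate DMSO average so 100% = DMSO level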
RPL19A GFP CP2: yeast RPL19A-GFP TOR reporter modulation, second cherry pick; shares compounds with LAP4-GFP MLPCN; S. cerevisiae RPL19A-GFP strain, flow cytometry GFP, 3 h; hits give low values; 100% means same as DMSO wells; GFP response vs DMSO, % at 10 µM; 590 compounds, 3% hits; AID 2623;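 active = under 65% GFP response relative to DMSO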;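 also: median GFP channel fluorescence per well over the all cells gate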
CIT2-GFP pick2: yeast CIT2-GFP TOR reporter modulation, second cherry pick; GFP response vs DMSO, % at 10 µM; AID 2624; 590 compounds, 8% hits; shares compounds with LAP4-GFP MLPCN; S. cerevisiae CIT2-GFP strain, flow cytometry GFP, 3 h; DMSO control wells read 100%;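 active = GFP response vs DMSO above about 150%, limit read from the data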;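 also: median green fluorescence per well over all gated yeast cells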
AGP1-GFP pick2: yeast AGP1-GFP TOR reporter modulation, second cherry pick; shares compounds with LAP4-GFP MLPCN; S. cerevisiae AGP1-GFP strain, flow cytometry GFP, 3 h; percent response vs DMSO, % at 10 µM; 590 tested, under 10 active; AID 2643;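 active = over 150 percent of DMSO response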;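 also: median GFP channel fluorescence over all cells without mother daughter split; sample median GFP divided by mean DMSO control so 100% equals DMSO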
s288c autofluor: counter-screen for compound autofluorescence in yeast s288c cells; shares compounds with LAP4-GFP MLPCN; S. cerevisiae s288c, 520 nm autofluorescence, flow cytometry, 3 h; hits give high values; zero means same as solvent-only cells; fluorescence change (kMESF span) at 33 µM; 610 tested, under 10 active; AID 2757;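 active = fluorescence span over the dose series, or activity score, above about 33, limit read from the data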
Yeast autofl DR: yeast s288c autofluorescence artifact in dose response | shares compounds with LAP4-GFP MLPCN | S. cerevisiae s288c parental, compound autofluorescence, flow cytometry, 3 h | fluorescence change (span) at 33 µM | 110 tested, under 10 active;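 active = fluorescence change span, or the activity score built from it, above 25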
TORC1 bypass gr: stops wildtype yeast growth while TORC1 bypass cells still grow; shares compounds with LAP4-GFP MLPCN; S. cerevisiae BY4741 spot growth rating, 48-72 h; hits give low values; 120 tested, under 10 active; growth rating (0-3) at 30 µM;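 active = growth rating at most 1 for wild type yeast while the TORC1 bypass strain still grows fully, rated 3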
* marks the source's active call; other numbers are inactive results.

How did CCn1c(SCC(=O)N2CC(=O)Nc3ccccc32)nnc1-c1ccoc1C do in these assays?
MEP2-GFP yeast: 106.6; RPL19A TOR yeast: 101.3; AGP1-GFP MLPCN: 101.0; CIT2-GFP yeast: 101.0; LAP4-GFP MLPCN: 106.2

What do the screens show for `Cc1ccc(Nc2ccc(-n3ccnc3)nn2)cc1C`?
MEP2-GFP yeast: 156.5; RPL19A TOR yeast: 53.2; AGP1-GFP MLPCN: 30.3; CIT2-GFP yeast: 79.5; LAP4-GFP MLPCN: 96.6; LAP4-GFP pick2: 103.2; MEP2 cherry2: 103.1; RPL19A GFP CP2: 100.6; CIT2-GFP pick2: 100.1; AGP1-GFP pick2: 96.7

What do the screens show for `O=C1C=CC(=O)N1c1ccc(Sc2ccc([N+](=O)[O-])cc2)cc1`?
MEP2-GFP yeast: 101.9; RPL19A TOR yeast: 84.7; AGP1-GFP MLPCN: 69.1; CIT2-GFP yeast: 84.9; LAP4-GFP MLPCN: 162.0*; s288c autofluor: 2.96

How did Cc1c(Cc2ccccc2)c(NCCN(C)C)n2c(nc3ccccc32)c1C#N do in these assays?
MEP2-GFP yeast: 125.8; RPL19A TOR yeast: 109.3; AGP1-GFP MLPCN: 100.6; CIT2-GFP yeast: 77.0; LAP4-GFP MLPCN: 198.4*; s288c autofluor: 2.04

Results for O=C1C=CC(=O)N1N(c1ccccc1)c1ccccc1 ?
MEP2-GFP yeast: 84.3; RPL19A TOR yeast: 100.2; AGP1-GFP MLPCN: 72.2; CIT2-GFP yeast: 73.8; LAP4-GFP MLPCN: 121.7; s288c autofluor: 1.02

Results for CCC1CCCCN1C(=O)C(=O)c1cn(CC(=O)N(CC)CC)c2ccccc12 (stereo unspecified) ?
MEP2-GFP yeast: 105.9; RPL19A TOR yeast: 105.0; AGP1-GFP MLPCN: 122.9; CIT2-GFP yeast: 180.7*; LAP4-GFP MLPCN: 104.3; LAP4-GFP pick2: 101.2; MEP2 cherry2: 103.1; RPL19A GFP CP2: 98.5; CIT2-GFP pick2: 98.7; AGP1-GFP pick2: 100.3

What do the screens show for `CC(C)N1C(=O)S/C(=C/c2ccc3c(c2)n(C)c(=O)n3C)C1=O`?
MEP2-GFP yeast: 86.4; RPL19A TOR yeast: 98.6; AGP1-GFP MLPCN: 95.6; CIT2-GFP yeast: 95.4; LAP4-GFP MLPCN: 93.8

Results for COc1ccc(C(=O)O/N=C2\C(=O)N(C)c3ccccc32)cc1 ?
MEP2-GFP yeast: 99.4; RPL19A TOR yeast: 96.9; AGP1-GFP MLPCN: 87.9; CIT2-GFP yeast: 111.6; LAP4-GFP MLPCN: 137.7

What do the screens show for `CC(C)(C)C(=O)C(Cl)C(=O)Nc1ccccc1` (stereo unspecified)?
MEP2-GFP yeast: 105.4; RPL19A TOR yeast: 68.8; AGP1-GFP MLPCN: 116.0; CIT2-GFP yeast: 119.1; LAP4-GFP MLPCN: 285.5*; s288c autofluor: 1.64; Yeast autofl DR: 0.1; TORC1 bypass gr: 3

Results for Cc1[nH]c2ccccc2c1C(=O)COC(=O)c1ccc([N+](=O)[O-])s1 ?
MEP2-GFP yeast: 123.6; RPL19A TOR yeast: 62.4; AGP1-GFP MLPCN: 19.2; CIT2-GFP yeast: 94.8; LAP4-GFP MLPCN: 68.6; LAP4-GFP pick2: 138.3; MEP2 cherry2: 179.9*; RPL19A GFP CP2: 77.3; CIT2-GFP pick2: 143.2; AGP1-GFP pick2: 69.7; s288c autofluor: 6.78

Results for CC(C)c1ccc(N(CC(=O)NCc2ccco2)C(=O)CCC(=O)Nc2ccccn2)cc1 ?
MEP2-GFP yeast: 111.2; RPL19A TOR yeast: 97.6; AGP1-GFP MLPCN: 97.0; CIT2-GFP yeast: 88.4; LAP4-GFP MLPCN: 86.9

What do the screens show for `O=C1Nc2ccccc2/C1=C/c1cnc(-c2ccccc2)[nH]1`?
MEP2-GFP yeast: 183.8*; RPL19A TOR yeast: 119.9; AGP1-GFP MLPCN: 116.1; CIT2-GFP yeast: 161.3*; LAP4-GFP MLPCN: 169.2*; LAP4-GFP pick2: 111.2; MEP2 cherry2: 141.5; RPL19A GFP CP2: 102.5; CIT2-GFP pick2: 133.5; AGP1-GFP pick2: 99.8

What do the screens show for `O=C(OCn1ncc(Br)c(Br)c1=O)c1ccccc1Cl`?
MEP2-GFP yeast: 89.8; RPL19A TOR yeast: 87.5; AGP1-GFP MLPCN: 96.4; CIT2-GFP yeast: 84.4; LAP4-GFP MLPCN: 203.1*; s288c autofluor: 0

How did O=C(OCn1ncc(Br)c(Br)c1=O)c1ccc(F)cc1 do in these assays?
MEP2-GFP yeast: 85.5; RPL19A TOR yeast: 89.8; AGP1-GFP MLPCN: 80.9; LAP4-GFP MLPCN: 235.9*; s288c autofluor: 0.61; Yeast autofl DR: 0.36; TORC1 bypass gr: 2

Results for CNc1nc(N)c([N+](=O)[O-])c(Nc2ccc(F)cc2)n1 ?
Yeast autofl DR: 0.42; TORC1 bypass gr: 3

What do the screens show for `CNc1nc(N)c([N+](=O)[O-])c(Nc2ccc(OC)cc2)n1`?
Yeast autofl DR: 0.26; TORC1 bypass gr: 3

How did CSc1ncccc1C(=O)Nc1ccc(S(=O)(=O)N2CCCC2)cc1 do in these assays?
MEP2-GFP yeast: 106.1; RPL19A TOR yeast: 102.1; AGP1-GFP MLPCN: 106.5; CIT2-GFP yeast: 103.7; LAP4-GFP MLPCN: 100.2

How did CCCNc1nc(C)cc(-c2cc(C(=O)Nc3ccccc3)on2)n1 do in these assays?
MEP2-GFP yeast: 93.7; RPL19A TOR yeast: 99.7; AGP1-GFP MLPCN: 89.1; CIT2-GFP yeast: 93.6; LAP4-GFP MLPCN: 103.5; LAP4-GFP pick2: 101.9; MEP2 cherry2: 108.2; RPL19A GFP CP2: 96.9; CIT2-GFP pick2: 100.7; AGP1-GFP pick2: 104.0
